Assays:
Test in all cases: protein binding microarray; high values mean tight binding
Conditions in all cases: dsDNA, one strand shown
RELARELA (p65 homodimer) = RELARELA (p65 homodimer) (Homo sapiens, UniProt Q04206 1-307)
p50p50 homodimer = p50p50 homodimer (Homo sapiens, UniProt P19838 7-356)
p52p52 homodimer = molecular target: T1, p52p52 homodimer (Homo sapiens, UniProt Q00653 4-332)
T1 sequence: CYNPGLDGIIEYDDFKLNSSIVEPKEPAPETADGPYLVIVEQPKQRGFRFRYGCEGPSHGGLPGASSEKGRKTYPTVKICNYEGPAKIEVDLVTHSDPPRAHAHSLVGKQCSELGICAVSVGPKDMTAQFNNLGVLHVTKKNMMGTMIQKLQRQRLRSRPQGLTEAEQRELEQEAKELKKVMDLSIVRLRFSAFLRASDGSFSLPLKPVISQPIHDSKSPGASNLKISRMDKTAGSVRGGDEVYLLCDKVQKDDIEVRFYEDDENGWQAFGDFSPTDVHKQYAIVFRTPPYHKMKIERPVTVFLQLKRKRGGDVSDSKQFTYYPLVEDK

[1] = molecular target: RELA (p65) subunit of heterodimer;p50 subunit (Homo sapiens;Homo sapiens, UniProt Q04206;P19838 1-307;7-356)
[2] = molecular target: RELA (p65) subunit of heterodimer;p52 subunit (Homo sapiens;Homo sapiens, UniProt Q04206;Q00653 1-307;4-332)
RELB subunit;p50 subunit = RELB subunit;p50 subunit (Homo sapiens;Homo sapiens, UniProt Q01201;P19838 120-401;7-356)
RELB subunit;p52 subunit = molecular target: T2, RELB subunit;p52 subunit (Homo sapiens;Homo sapiens, UniProt Q01201;Q00653 120-401;4-332)
T2 sequence 1: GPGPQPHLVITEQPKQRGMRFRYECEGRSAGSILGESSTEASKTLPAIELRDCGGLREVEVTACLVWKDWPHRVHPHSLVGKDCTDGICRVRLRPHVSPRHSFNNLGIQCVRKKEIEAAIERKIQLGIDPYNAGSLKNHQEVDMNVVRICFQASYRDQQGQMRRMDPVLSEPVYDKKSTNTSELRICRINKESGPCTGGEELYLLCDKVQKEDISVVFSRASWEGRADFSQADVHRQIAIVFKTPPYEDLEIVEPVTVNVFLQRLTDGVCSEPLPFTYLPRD
T2 sequence 2: T1 sequence

[3] = molecular target: C-Rel subunit;p50 subunit (Homo sapiens;Homo sapiens, UniProt Q04864;P19838 1-285;7-356)
[4] = molecular target: T3, C-Rel subunit;p52 subunit (Homo sapiens;Homo sapiens, UniProt Q04864;Q00653 1-285;4-332)
T3 sequence 1: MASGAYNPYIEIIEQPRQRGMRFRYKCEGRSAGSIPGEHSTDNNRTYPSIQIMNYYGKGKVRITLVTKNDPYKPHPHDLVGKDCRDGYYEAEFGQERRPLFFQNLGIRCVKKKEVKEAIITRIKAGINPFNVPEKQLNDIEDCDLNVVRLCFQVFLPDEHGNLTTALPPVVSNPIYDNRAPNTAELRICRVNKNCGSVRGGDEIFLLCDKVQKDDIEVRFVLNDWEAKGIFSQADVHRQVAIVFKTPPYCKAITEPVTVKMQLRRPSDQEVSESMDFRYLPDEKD
T3 sequence 2: T1 sequence

Sequence of p50p50 homodimer (P19838 7-356): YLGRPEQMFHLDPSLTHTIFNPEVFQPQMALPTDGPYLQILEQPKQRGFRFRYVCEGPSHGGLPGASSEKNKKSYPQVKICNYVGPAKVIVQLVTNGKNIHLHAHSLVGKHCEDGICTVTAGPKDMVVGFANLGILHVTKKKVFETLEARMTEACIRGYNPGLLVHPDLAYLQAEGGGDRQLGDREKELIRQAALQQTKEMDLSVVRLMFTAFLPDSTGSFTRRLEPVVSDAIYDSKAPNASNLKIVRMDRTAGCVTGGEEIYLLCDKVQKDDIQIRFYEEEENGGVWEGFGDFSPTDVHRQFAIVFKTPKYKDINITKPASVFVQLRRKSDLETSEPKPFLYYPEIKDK
Sequence of RELARELA (p65 homodimer) (Q04206 1-307): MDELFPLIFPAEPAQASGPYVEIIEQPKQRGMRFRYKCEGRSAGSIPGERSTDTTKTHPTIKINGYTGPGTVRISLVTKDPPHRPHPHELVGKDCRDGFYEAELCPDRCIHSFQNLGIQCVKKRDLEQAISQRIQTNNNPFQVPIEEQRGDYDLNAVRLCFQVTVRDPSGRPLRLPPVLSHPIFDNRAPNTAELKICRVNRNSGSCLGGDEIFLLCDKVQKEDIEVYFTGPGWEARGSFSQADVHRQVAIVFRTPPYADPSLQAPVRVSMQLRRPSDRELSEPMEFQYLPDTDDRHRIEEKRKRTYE
Sequence of RELA (p65) subunit of heterodimer;p50 subunit (Q04206 1-307, chain 1 of 2): as the sequence (Q04206 1-307) above
Sequence of RELA (p65) subunit of heterodimer;p50 subunit (P19838 7-356, chain 2 of 2): as the sequence (P19838 7-356) above

Sequence	binding signal (RELARELA (p65 homodimer)) [z-score]	binding signal (p50p50 homodimer) [z-score]	binding signal (p52p52 homodimer) [z-score]	binding signal [1] [z-score]	binding signal [2] [z-score]	binding signal (RELB subunit;p50 subunit) [z-score]	binding signal (RELB subunit;p52 subunit) [z-score]	binding signal [3] [z-score]	binding signal [4] [z-score]
AGAGAGGCCCC	-0.813	-0.259	-0.348	-0.461	-0.565	-0.342	-0.35	-0.436	-0.513
AAGGGACCCCC	-0.529	0.964	0.927	0.806	0.93	0.75	0.929	0.681	0.75
CGAGAGCCCCT	-0.807	0.741	0.297	0.363	0.418	0.502	0.576	0.0988	0.379
AGGATGTTCCC	0.975	-0.225	-0.143	0.237	0.0834	-0.426	-0.342	0.00777	-0.0123
AGAGACCTCCC	-0.639	-0.985	-0.531	-0.592	-0.789	-0.533	-0.671	-0.845	-0.997
CGGTTTACCCC	0.939	0.564	0.746	0.807	1.01	0.667	1.16	1.04	1.04
AAGAAATTCCC	2.91	1.19	1.64	1.53	1.32	1.27	1.39	1.36	1.67
CAGAGACCCCC	-1.05	0.706	0.0929	0.407	0.302	0.373	0.502	0.323	0.174
GAATATATCCC	0.0475	-0.184	-0.107	-0.275	-0.268	-0.131	-0.295	-0.368	-0.351
GAAGTGTCCCT	-0.0315	0.834	0.946	0.67	1.04	1.07	1.37	0.382	0.65
GAAGGAACCCT	-0.526	-1.31	-0.566	-0.887	-0.818	-0.996	-0.793	-1.1	-0.694
CAGTGCATCCT	-0.475	-2.12	-0.705	-0.986	-0.986	-1.19	-1.04	-1.59	-0.988
GGGGTAACCCT	1.24	0.343	1.02	0.666	1.02	0.227	0.871	0.285	0.871
GAGGAGGCCCT	-1.17	-1.07	-0.602	-1.02	-0.973	-0.68	-0.644	-1.36	-0.766
CGAGACGCCCC	-0.513	0.148	-0.0437	0.0369	-0.155	0.237	0.231	0.27	-0.0784
GGGTAAGTCCT	1.28	0.161	1.41	0.335	0.851	0.207	0.217	0.357	0.997
AAGTGGGTCCC	-0.651	-0.324	-0.0356	-0.468	-0.433	-0.00499	-0.124	-0.493	-0.609
CAGAGCATCCC	-0.631	-1.46	-0.586	-0.856	-1.02	-1.02	-0.893	-1.22	-1
CGAGACGTCCT	-0.768	-1.33	-0.73	-1.16	-0.933	-1.07	-0.949	-1.55	-0.864
AAAATACCCCT	1.01	1.41	1.92	1.65	1.8	1.63	2.25	1.26	1.95

Sequence	binding signal (RELARELA (p65 homodimer)) [z-score]	binding signal (p50p50 homodimer) [z-score]	binding signal (p52p52 homodimer) [z-score]	binding signal [1] [z-score]	binding signal [2] [z-score]	binding signal (RELB subunit;p50 subunit) [z-score]	binding signal (RELB subunit;p52 subunit) [z-score]	binding signal [3] [z-score]	binding signal [4] [z-score]
CAATGGGCCCC	-0.62	-0.565	-0.242	-0.699	-0.472	-0.379	-0.185	-0.565	-0.638
CAGATGACCCC	-0.4	-0.382	-0.355	-0.422	-0.386	-0.204	-0.302	-0.754	-0.39
GGGGTTGTCCC	2.19	0.663	2.99	1.73	2.67	2.02	1.88	1.31	2.32
GGAAGAACCCC	0.624	0.621	0.666	1.02	1.03	0.343	0.678	0.685	0.755
CAAGTCACCCC	-0.939	-0.66	-0.2	-0.704	-0.613	-0.284	-0.0361	-0.183	-0.366
CAAGAGATCCT	-0.295	-1.92	-0.611	-1.27	-1.22	-0.959	-0.999	-1.42	-1.16
CGAATATTCCC	1.87	0.695	0.525	0.873	0.929	0.405	0.536	0.941	0.858
AGGATTTCCCT	1.99	1.23	2.18	1.44	1.61	1.58	1.91	1.36	1.67
CGATTAATCCC	0.0967	-0.315	-0.0861	-0.0553	-0.137	0.0473	-0.161	-0.0218	-0.299
AAAAGCGTCCC	0.0306	0.282	0.41	0.21	0.286	0.48	0.821	0.207	0.0784
CGAGGCATCCC	-0.716	-1.34	-0.635	-1.05	-0.831	-0.973	-0.906	-1.02	-0.807
CAGGATCCCCT	-0.318	1.34	1.3	1.91	1.43	1.79	1.65	1.34	0.975
AGGGATCTCCC	1.05	0.595	2.05	1.2	1.32	1.27	1.12	0.678	1.36
AGGTGGTCCCT	-0.0291	0.913	0.63	0.18	0.558	0.666	0.659	0.227	0.391
CGGGTATTCCT	1.71	0.73	1.4	0.593	1.06	0.353	0.712	0.468	1.22
GGAAGCTTCCT	0.818	-1.04	-0.619	-0.33	-0.759	-1.01	-0.836	-0.977	-0.614
GAATAGGTCCT	-0.471	-1.25	-0.387	-1.08	-0.8	-0.766	-0.501	-1.35	-0.527
CGGTAAACCCT	0.285	-0.188	0.217	-0.158	0.0419	-0.151	-0.0534	-0.122	0.186
GAAGGGCTCCC	-1.08	-1.07	-0.651	-0.8	-0.916	-0.771	-0.771	-1.05	-0.778
AAGATTCTCCT	-0.184	-1.03	-0.669	-0.803	-0.991	-0.921	-0.819	-1.1	-0.941

Sequence	binding signal (RELARELA (p65 homodimer)) [z-score]	binding signal (p50p50 homodimer) [z-score]	binding signal (p52p52 homodimer) [z-score]	binding signal [1] [z-score]	binding signal [2] [z-score]	binding signal (RELB subunit;p50 subunit) [z-score]	binding signal (RELB subunit;p52 subunit) [z-score]	binding signal [3] [z-score]	binding signal [4] [z-score]
CAAAAACCCCT	1.05	1.47	2.66	1.84	2.09	2.09	2.18	1.37	2.28
GAAGATGCCCC	0.0529	0.407	0.0127	0.599	0.186	0.421	0.376	0.679	0.228
AAAGTCATCCC	-0.416	-0.925	-0.412	-1.01	-0.716	-0.587	-0.628	-0.836	-0.699
AAGTGTTCCCC	0.872	0.916	0.928	1.24	0.915	1.13	1.14	1.33	0.844
AAGTTGTTCCT	-0.106	-1.19	-0.438	-0.58	-0.753	-0.971	-0.787	-0.889	-0.685
GAGGTTCTCCC	0.0177	0.0309	-0.068	-0.00394	-0.121	0.333	0.107	-0.166	-0.0434
AAGTACATCCC	0.78	-0.756	-0.37	-0.432	-0.425	-0.551	-0.549	-0.042	-0.446
AAATAACCCCC	0.321	1.39	1.6	1.69	1.48	1.69	1.68	1.32	1.39
GGGTTTGCCCT	1.25	-0.184	0.265	0.277	0.423	-0.518	-0.154	0.409	0.225
CGGAGTATCCC	0.97	-0.805	-0.256	0.294	-0.0559	-0.605	-0.711	-0.0452	-0.0756
AAATTCATCCT	0.0684	-0.972	-0.568	-0.664	-0.9	-0.972	-0.72	-1.11	-0.904
CGAGTTATCCT	-0.476	-1.24	-0.637	-1.02	-0.873	-1.13	-0.889	-1.27	-0.871
AAAATTTTCCT	1.75	0.214	0.0641	0.434	0.225	-0.311	-0.176	0.47	0.322
AGGTAGGTCCC	-0.0694	-0.0842	0.305	-0.0951	0.0859	0.0975	0.178	0.0304	0.122
AAAAGGTCCCC	0.121	0.934	0.86	0.799	0.753	1.08	0.995	0.454	0.594
CGGAGCGCCCT	-0.577	-1.84	-0.701	-0.94	-0.911	-1.13	-0.954	-1.21	-1.01
AAAAGCCTCCT	-1.11	-1.28	-0.721	-0.959	-1.07	-1.23	-0.999	-1.5	-1.03
CGAGTCCCCCT	-0.0442	1.47	1.11	1.66	1.39	1.68	2.08	1.47	1.15
GAAGTAATCCT	-0.663	-1.65	-0.468	-1	-0.977	-1.16	-0.928	-1.23	-0.892
AGGTGACTCCT	-0.642	-0.518	-0.228	-0.661	-0.704	-0.778	-0.791	-0.985	-0.779

— publication PMC3218832
